# This excerpt belongs to a sample that is enriched for hits.
# Giardia FBPA inh: blocks Giardia fructose-bisphosphate aldolase activity; A8B2U2; purified Giardia FBPA; Potency, µM (top dose mostly 59.6 µM), most hits filed as inhibitors; actives 0.71% (n = 290,000); also: nearly all actives have a fitted effect of over 55% in size
#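 40 nM FBPA preincubated 10 min at RT with compound (up to 57.5 uM final), then substrate plus GAPDH/TPI/NAD/arsenate coupling and diaphorase/resazurin added. Fluorescence read after 20 min at RT, 525/598 nm.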
# CHX counter: affects cycloheximide protein synthesis inhibition readout, counter-screen. AID 2314. max response, %. actives 12% (n = 300,000). cell reporter, cycloheximide protein synthesis inhibition counterscreen; in the data active = max response mostly above about 13%, no sharp cut-off; inactive = mostly below about 14%; also: read at 38.3 µM for the half of the compounds with a filed dose
# RE007 growth inh: less growth of the S. pombe RE007 Vpr strain; S. pombe RE007 Vpr strain, BacTiter-Glo ATP luminescence, 24 h; Potency, µM (titrated, usually from 92.2 µM), hits mostly inhibitors; actives 0.21% (n = 360,000); AID 651644; active = well fitted falling curve with a large enough effect; inconclusive = small, poorly fitted or top-dose-only effect; inactive = no such curve, though single readings can be large or run the other way; also: nearly all actives have a fitted effect of over 50% in size
#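 Fission yeast strain RE007, carrying one chromosomally integrated HIV-1 vpr copy, was seeded at OD 0.01 in PMG+AL medium with 23 nL pinned compound. After 24 h at 30 °C and 99% humidity, viability was read by BacTiter-Glo luminescence.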
# LmPK inhibitor: LmPK (Leishmania mexicana) enzyme inhibition. Q27686. purified LmPK, Kinase-Glo ATP luminescence, 1 h. Potency, µM (series often up to 57.5 µM), hits mostly inhibitors. actives 0.37% (n = 290,000)
# Target sequence (Q27686 whole entry, looked up): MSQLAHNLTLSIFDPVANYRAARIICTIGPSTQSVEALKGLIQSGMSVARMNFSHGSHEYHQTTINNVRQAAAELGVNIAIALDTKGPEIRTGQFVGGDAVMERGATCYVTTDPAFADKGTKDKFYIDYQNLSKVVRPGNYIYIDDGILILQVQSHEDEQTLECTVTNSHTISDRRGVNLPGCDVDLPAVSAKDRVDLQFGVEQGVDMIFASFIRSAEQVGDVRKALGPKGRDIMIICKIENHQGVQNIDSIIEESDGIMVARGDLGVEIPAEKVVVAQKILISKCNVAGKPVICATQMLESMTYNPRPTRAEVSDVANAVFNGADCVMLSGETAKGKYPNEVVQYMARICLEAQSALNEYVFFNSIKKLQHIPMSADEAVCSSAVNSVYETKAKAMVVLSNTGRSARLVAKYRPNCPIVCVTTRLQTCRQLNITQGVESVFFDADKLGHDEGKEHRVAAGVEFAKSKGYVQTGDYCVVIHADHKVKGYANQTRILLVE
#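 0.1 nM LmPK, 0.5 mM PEP, 0.1 mM ADP; 50 mM imidazole pH 7.2, 7 mM MgCl2, 50 mM KCl; 1 h RT. Kinase-Glo luminescence readout, normalized to no-enzyme (full inhibition) and uninhibited wells.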
# Shiga inhibitor: blocks Shiga toxin action in Vero cells; actives 9.2% (n = 290,000); Vero cells, Shiga toxin protein synthesis inhibition reporter; inhibition, % at 38.7 µM; in the data active = inhibition mostly above about 28%, no sharp cut-off; inactive = mostly below about 43%
# Tb PYK inh: blocks Trypanosoma brucei pyruvate kinase; Q57TT1; TbPYK enzyme, Kinase-Glo Plus ATP luminescence, 45 min; Potency, µM (doses to about 76.8 µM), most hits filed as inhibitors; actives 0.12% (n = 410,000); AID 624173; also: nearly all actives have a fitted effect of over 50% in size
#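 Activity of T. brucei pyruvate kinase was followed by Kinase-Glo Plus luminescence after the enzyme reacted 45 min at room temperature with 130 uM ADP (final) and substrate. Test compounds were added before ADP at multiple concentrations.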
# Numbers stand for hits; – = inactive; ? = inconclusive; · = no result shown; + = active, no number; [ ] = remark or other dose. Unless noted, calls follow the shape of the dose curve; as a rule, active = well fitted curve in the direction sought with a large enough effect; inconclusive = small, poorly fitted or top-dose-only effect, or another doubt; inactive = no such curve, though single readings can be large; an effect the other way counts as inactive or inconclusive.
SMILES,Giardia FBPA inh,CHX counter,RE007 growth inh,LmPK inhibitor,Shiga inhibitor,Tb PYK inh
COc1ccc2oc(C(=O)OC/C(O)=C(\C#N)c3nc4ccccc4[nH]3)c(C)c2c1,–,–,–,–,–,–
OCc1ccccc1N=c1ssnc1Cl,–,–,·,–,–,·
C/C(=N\Nc1ccc(C)c(Cl)c1)c1cccnc1,–,41,–,–,89,–
CC(CNC(=O)Cn1c(-c2cccs2)cc2cc(Cl)ccc21)c1ccccc1 (configuration not stated),·,·,·,·,·,–
CN=C1S/C(=C\c2cc(C)n(-c3ccccc3F)c2C)C(=O)N1C,–,44,–,–,96,–
O=C(CC(SCCO)c1ccc(F)cc1)c1ccco1 (configuration not stated),–,52,?,–,104,–
COc1ccc(NCc2cc3cc4c(cc3n(CC(=O)Nc3cc(C)ccc3C)c2=O)OCCO4)cc1,·,·,·,·,·,–
CCN1CCN(c2cc(C)c3cc(NC(=S)N4CCCC4)ccc3n2)CC1,–,–,–,–,–,–
O=S(=O)(NCc1cn2ccccc2n1)c1cc(F)ccc1F,–,–,–,–,–,–
O=C/C=C/c1c(-c2ccccc2)cc2oc3ccccc3cc1-2,–,27.5,–,–,–,–
Cc1ccccc1NC(=S)/C(=C(\[O-])c1ccc(C)c([N+](=O)[O-])c1)[n+]1ccccc1,?,–,–,–,–,–
O=C(COc1cccc(NC(=O)c2cccs2)c1)c1ccc(F)cc1,–,–,–,–,+,–
N#CCCN/N=C(/Cc1nc2ccccc2[nH]1)c1cccc(Cl)c1,–,43,–,–,99,–
O=C(CCNS(=O)(=O)c1ccc2c(c1)CCN2C(=O)C1CC1)N1CCN(c2cccc(Cl)c2)CC1,·,·,·,·,·,–
Cc1ccsc1C(=O)OCc1nc2ccsc2c(=O)[nH]1,·,·,–,·,·,–
C=CCSc1n[nH]c(-c2ccc(OCCC)cc2)n1,?,50.0,–,–,125.0,–
O=C(COc1ccc(Br)cc1)N(Cc1ccccc1)c1ccccn1,–,–,–,–,53,–
OC[C@@H](O)C(O[C@@H]1O[C@@H](CO)[C@H](O)[C@H](O)[C@H]1O)[C@H](O)[C@@H](O)CO (some centres not stated),·,·,·,·,·,–
Cc1ccc(Nc2nc(N)nc(CSc3nc(C)cc(C)n3)n2)cc1,–,–,–,–,–,–
Cc1cccc(CN2C(=O)c3ccccc3Sc3ccc(C(=O)NC4CCCCC4)cc32)c1,·,·,·,·,·,–
Cc1cc(/C=C2\SC(=O)N(C)C2=O)c(C)n1-c1ccc(S(N)(=O)=O)cc1,–,22,–,–,–,–
Cc1ccc(OS(=O)(=O)c2ccccc2)c(/C=N/N=C2\NC(=O)C(C)S2)c1 (configuration not stated),–,12.2,–,–,–,–
O=C(COc1ccc2ccccc2c1)N1CCN(C(=O)c2cccnc2)CC1,–,–,–,–,–,–
CCOc1ccc(-c2nnc(SCC(=O)NCCc3ccccc3)nc2-c2ccc(OCC)cc2)cc1,·,·,·,·,·,–
O=c1c2cccc(Cl)c2nc2n1Cc1ccccc1-2,–,18,–,–,–,–
SMILES,Giardia FBPA inh,CHX counter,RE007 growth inh,LmPK inhibitor,Shiga inhibitor,Tb PYK inh
O=C(c1ccccc1)c1ccc(-c2ccc(O)cc2)cc1,–,40,–,–,68,–
O=c1c2ccccc2c(-c2ccc(Cl)cc2)nn1-c1ccccc1,–,–,–,–,–,–
CC(C)c1ccc(NC(=O)Cn2c(=O)oc3ccccc32)cc1,–,–,–,–,31.8,–
Nc1nc2ccccc2n1CCOc1ccc(F)cc1,–,–,–,–,–,–
COCCn1cnnc1SCC(=O)Nc1cccc(S(=O)(=O)N(C)c2ccccc2)c1,–,–,–,–,–,–
Cc1ccc(-c2cc(C(=O)N3CCCC3)no2)cc1,–,–,–,–,+,–
CCC(=O)Nc1ccccc1-c1nc2ccccc2n(C(C)C(=O)Nc2ccc(OC)cc2)c1=O (configuration not stated),·,·,·,·,·,–
Cc1cc(=O)c2c(O)c3c(O)cc(=O)c4c3c3c(cc(O)c1c23)C(C)(C)C=4O,–,·,·,·,·,–
Cc1nnc(N2CCN(C(=O)Nc3cccc(C(F)(F)F)c3)CC2)c2nn(-c3ccccc3)c(C)c12,·,·,·,·,·,–
O=C(NCc1ccc(-c2nc3ccccc3s2)cc1)c1ccco1,–,34,–,–,71,–
COc1ccc(NC(=O)CCS(=O)(=O)c2ccc3nc(C)sc3c2)cc1Cl,·,·,·,·,·,–
CCCCC(=O)O[C@]1(C(=O)CO)CCC2C3CCC4=CC(=O)CCC4(C)C3C(O)CC21C (some centres not stated),·,·,·,·,·,–
COC(=O)N[C@@H](CCc1ccccc1)/C(C(=O)OC)=C(\C)NCc1ccccc1,–,·,·,·,·,·
O=c1[nH]c(SCc2ccccc2F)nc2ccccc12,–,–,–,–,–,–
Cc1cccc(C(=O)NNC(=O)c2ccccc2C)c1,–,–,–,–,–,–
Cc1ccc(NC(=O)COC(=O)c2ccccc2Nc2ccccc2)cc1,–,–,–,–,–,–
COc1cc(N/N=C/c2ccc(N(C)C)cc2)ncn1,–,45,–,?,97,–
CCCc1[nH]n(-c2nc3ccccc3s2)c(=O)c1C=NCC1CCCO1 (configuration not stated),–,24,–,–,–,–
O=C(NC1CCCC1)O[C@@H]1C(=O)c2cc(Br)ccc2O[C@H]1c1ccc2c(c1)OCO2,–,·,·,·,·,·
CN(C)S(=O)(=O)c1cccc(NC(=O)c2ccc3nccnc3c2)c1,–,20,–,–,–,–
COc1ccc(NC(=S)Nc2ccc(C)c(S(=O)(=O)N3CCCCC3)c2)cc1,–,–,·,–,–,·
Cc1nc2sc(-c3ccccc3)cc2c(=O)n1-n1cccc1,–,42.4,–,–,112.9,–
C=CCn1c(SCc2nc3ccccc3[nH]2)nnc1-c1ccccn1,–,27,–,–,–,–
CCCN(CCC)C(=O)CSc1nc2ccsc2c(=O)n1NC(=O)c1ccccc1,–,19,–,–,–,–
Cc1ccc(-n2c(O)c(/C=C3/C(c4ccccc4)=Nc4ccccc43)c(=O)[nH]c2=O)cc1,–,29,·,–,63,–
